These results are taken from PubChem BioAssay.

As a reminder, the inhibition is the change of the read-out against control, counted positive when it falls.

Assay [1] can be described thus: antimalarial activity against Dd2 strain (AID 2302;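 active means growth inhibition above 50% at the single 2 µM test dose, taken to imply half-maximal potency below 2 µM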;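 further: 0% = DMSO untreated growth and 100% = chloroquine plus artemisinin killed control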). To be noted: P. falciparum Dd2 in RBCs, LDH growth readout, 72 h; at 2 µM; active compounds read high.
Assay [2] in a line: human hepatoma cell viability loss – ATP luminescence, cytotoxicity control for P. falciparum antimalarial project, primary screen (AID 2303;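 active means inhibition above 50%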;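 further: 0% = DMSO wells and 100% = digitonin-killed cells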). To be noted: HepG2 viability, 24-48 h, at 10 µM, active compounds read high.
For assay [3], the target named is L-lactate dehydrogenase (Plasmodium falciparum (isolate CDC / Honduras)) (UniProt Q27743). As to the kind of experiment: PfLDH activity inhibition – cell lysate, 3D7 strain, counter-screen for P. falciparum growth inhibition project (AID 2304).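 Further: 0% = vehicle and 100% = reference inhibitor.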 To be noted: P. falciparum 3D7 crude extract, LDH APAD/NBT absorbance; at 2 µM; active compounds read high. For orientation: A counterscreen serves to expose hits that act by an unwanted route or on another target.
Sequence of L-lactate dehydrogenase (Plasmodium falciparum (isolate CDC / Honduras)) (Q27743 whole entry, looked up): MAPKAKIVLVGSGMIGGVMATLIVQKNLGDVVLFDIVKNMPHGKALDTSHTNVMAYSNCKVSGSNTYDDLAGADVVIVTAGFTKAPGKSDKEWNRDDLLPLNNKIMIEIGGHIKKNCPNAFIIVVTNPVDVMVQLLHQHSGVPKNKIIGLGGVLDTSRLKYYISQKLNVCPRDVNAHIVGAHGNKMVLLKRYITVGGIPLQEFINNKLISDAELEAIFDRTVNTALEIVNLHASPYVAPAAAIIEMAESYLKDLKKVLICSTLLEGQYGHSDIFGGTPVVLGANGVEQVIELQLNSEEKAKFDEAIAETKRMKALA

Assay [4] can be described thus: inhibition of 3D7 malaria parasite growth – strain 3D7 (AID 2306).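 Further: 0% = DMSO wells and 100% = chloroquine plus artemisinin control wells.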 The conditions noted are these: P. falciparum 3D7 erythrocytic growth, LDH absorbance, 72 h; at 2 µM; active compounds read high.
Assay [5] concerns the target Calcium-dependent protein kinase 1 (Plasmodium falciparum (isolate 3D7)) (UniProt P62344). As to the kind of experiment: PfCDPK1 kinase inhibitors, biochemical, TCAMS library (AID 1159585; cut-off not given, nearly all actives have IC50 up to about 0.98 µM;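 further: inhibitors leave more ATP so luminescence rises with inhibition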). To be noted: recombinant PfCDPK1, Kinase-Glo ATP depletion luminescence. A general note: Kinase-Glo measures the ATP left after a reaction by luminescence.
Assay [6] concerns the target Plasmodium falciparum protein kinase 6 (PK6, PF3D7_1337100) (UniProt Q8IDW1). As to the kind of experiment: PfPK6 kinase inhibitors, biochemical, TCAMS library (AID 1159586). The conditions noted are these: recombinant PfPK6, Kinase-Glo ATP depletion luminescence.
Assay [7] concerns the target Protein kinase 7 (PK7), Plasmodium falciparum 3D7 (PF3D7_0213400) (UniProt Q7YTF7). As to the kind of experiment: inhibition of Plasmodium PK7 catalytic activity – biochemical, TCAMS antimalarial set, Kinase-Glo luminescence (AID 1159587). To be noted: recombinant PfPK7, Kinase-Glo ATP depletion luminescence.
Assay [8] deals with Calcium-dependent protein kinase 4 (Plasmodium falciparum (isolate 3D7)) (UniProt Q8IBS5). As to the kind of experiment: PfCDPK4 kinase inhibitors, biochemical, TCAMS library (AID 1159588; cut-off not given, nearly all actives have IC50 up to about 0.91 µM). To be noted: recombinant PfCDPK4, Kinase-Glo ATP depletion luminescence.
Sequence of Calcium-dependent protein kinase 4 (Plasmodium falciparum (isolate 3D7)) (Q8IBS5 whole entry, looked up): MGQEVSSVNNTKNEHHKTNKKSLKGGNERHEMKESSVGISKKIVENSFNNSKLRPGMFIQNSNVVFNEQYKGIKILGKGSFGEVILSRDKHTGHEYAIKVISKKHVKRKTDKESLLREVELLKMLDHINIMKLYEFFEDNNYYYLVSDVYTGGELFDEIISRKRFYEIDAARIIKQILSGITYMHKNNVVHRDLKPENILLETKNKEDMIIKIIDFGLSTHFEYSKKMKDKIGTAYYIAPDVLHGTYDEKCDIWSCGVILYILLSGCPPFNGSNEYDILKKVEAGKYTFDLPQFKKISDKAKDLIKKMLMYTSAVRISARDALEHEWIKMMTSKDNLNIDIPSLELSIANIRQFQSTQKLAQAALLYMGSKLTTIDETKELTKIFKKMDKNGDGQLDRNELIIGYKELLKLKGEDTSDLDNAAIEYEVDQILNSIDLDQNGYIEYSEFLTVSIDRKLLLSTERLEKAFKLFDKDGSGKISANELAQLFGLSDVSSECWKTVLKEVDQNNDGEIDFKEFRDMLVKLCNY

Unmarked numbers belong to inactive results. For some assays here: Measured potencies and affinities stand elsewhere. Activity calls are given as the source filed them. Unless noted, how the calls were made is not given here.

Sequence of Protein kinase 7 (PK7), Plasmodium falciparum 3D7 (PF3D7_0213400) (Q7YTF7 1-343): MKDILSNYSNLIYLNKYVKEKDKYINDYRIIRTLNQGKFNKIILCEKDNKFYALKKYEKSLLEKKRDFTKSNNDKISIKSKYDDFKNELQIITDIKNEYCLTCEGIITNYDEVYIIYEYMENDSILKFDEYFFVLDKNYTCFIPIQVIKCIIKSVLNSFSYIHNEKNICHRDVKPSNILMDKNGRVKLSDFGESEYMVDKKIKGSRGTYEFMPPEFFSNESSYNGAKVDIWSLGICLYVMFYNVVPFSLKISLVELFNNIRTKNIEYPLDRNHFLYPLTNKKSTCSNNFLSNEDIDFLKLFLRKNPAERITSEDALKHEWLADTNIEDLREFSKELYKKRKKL
Sequence of Calcium-dependent protein kinase 1 (Plasmodium falciparum (isolate 3D7)) (P62344 whole entry, looked up): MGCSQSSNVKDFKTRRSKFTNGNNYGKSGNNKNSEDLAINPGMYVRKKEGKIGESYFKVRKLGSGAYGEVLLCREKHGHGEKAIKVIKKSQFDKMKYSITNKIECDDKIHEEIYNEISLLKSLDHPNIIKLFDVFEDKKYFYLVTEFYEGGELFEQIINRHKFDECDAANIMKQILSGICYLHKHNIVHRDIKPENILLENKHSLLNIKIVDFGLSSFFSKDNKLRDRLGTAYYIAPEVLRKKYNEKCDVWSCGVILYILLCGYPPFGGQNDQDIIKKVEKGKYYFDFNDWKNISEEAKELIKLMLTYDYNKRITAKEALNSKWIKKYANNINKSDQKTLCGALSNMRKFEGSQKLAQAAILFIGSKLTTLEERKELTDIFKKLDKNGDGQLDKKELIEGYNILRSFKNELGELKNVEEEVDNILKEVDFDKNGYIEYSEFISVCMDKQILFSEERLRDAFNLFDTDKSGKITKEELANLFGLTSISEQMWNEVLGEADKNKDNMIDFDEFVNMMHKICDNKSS
Sequence of Plasmodium falciparum protein kinase 6 (PK6, PF3D7_1337100) (Q8IDW1 1-305): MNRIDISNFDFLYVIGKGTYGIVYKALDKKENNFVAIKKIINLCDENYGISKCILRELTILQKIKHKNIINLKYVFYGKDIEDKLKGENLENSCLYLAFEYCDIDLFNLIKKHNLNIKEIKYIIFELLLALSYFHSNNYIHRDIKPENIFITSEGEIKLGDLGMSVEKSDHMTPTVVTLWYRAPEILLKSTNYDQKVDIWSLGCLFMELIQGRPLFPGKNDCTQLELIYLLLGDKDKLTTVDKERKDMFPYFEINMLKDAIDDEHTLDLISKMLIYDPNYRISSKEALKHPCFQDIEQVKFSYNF

On to `CCc1cc(OC)c(C(=O)NC2CCN(C[C@H](O)c3ccnc4ccc(OC)cc34)CC2)cc1Br`, for which the growth inhibition is 56% (active) in assay [1] and 98% (active) in assay [4]. Besides, the inhibition in assay [2] was 6%; in assay [3] it was 2%. Moreover, the result in assay [5], in assay [6], in assay [7] and in assay [8] was inactive.

On to `Brc1ccc(Nc2nc3ccccc3nc2Nc2ccc(Br)cc2)cc1`, for which the growth inhibition in assay [1] was 100% (active); in assay [4], 101% (active). Further, the inhibition in assay [2] is 18%; in assay [3], -2%. Besides, the outcome in assay [5], in assay [6], in assay [7] and in assay [8] was inactive.

Regarding `C=CCn1c(SCc2c(C)noc2C)nc2scc(-c3cccs3)c2c1=O`, the growth inhibition is 34% in assay [1] and 88% (active) in assay [4]. Also, the inhibition in assay [2] was 13%; in assay [3] it was 0%. The outcome in assay [5], in assay [6], in assay [7] and in assay [8] was inactive.

For `O=S(=O)(c1ccccc1)C1CC1`, the growth inhibition in assay [1] was 65% (active); in assay [4], 89% (active). For the same compound, the inhibition in assay [2] is -3%; in assay [3], 7%. Moreover, the result in assay [5], in assay [6], in assay [7] and in assay [8] was inactive.

For the compound `O=C(c1cccc(-c2cccc(-c3nc4ccc(C(F)(F)F)cc4[nH]3)c2)c1)N1CCCCC1CN1CCC(O)C1` (configuration not stated), the growth inhibition in assay [1] was 101% (active); in assay [4] it was 91% (active). In addition, the inhibition in assay [2] is 51% (active); in assay [3] it was 0%. In addition, the result in assay [5], in assay [6], in assay [7] and in assay [8] was inactive.

In the case of `O=C(Nc1ccc(Oc2ccccc2)cc1)N(Cc1ccc(-c2ccc(CN3CCNCC3)cc2)cc1)C1CCN(Cc2ccccc2)CC1`, the growth inhibition in assay [1] was 73% (active); in assay [4], 101% (active). The inhibition was 31% in assay [2] and -1% in assay [3]. The result in assay [5], in assay [6], in assay [7] and in assay [8] was inactive.

With `Nc1ncc(-c2cccc(CCN3CCOCC3)c2)cc1-c1nc2ccc(Br)cc2[nH]1`, the values for the growth inhibition in assay [1] and in assay [4] were 98% (active) and 101% (active), respectively. Besides, the inhibition in assay [2] was 60% (active); in assay [3], 4%. Moreover, the outcome in assay [5], in assay [6], in assay [7] and in assay [8] was inactive.

As to `COCCNCc1ncsc1-c1ccc2c(Nc3ccc(Oc4ccccc4)cc3)ccnc2c1`, the results for the growth inhibition in assay [1] and in assay [4] were 93% (active) and 91% (active), respectively. The inhibition was 34% in assay [2] and -7% in assay [3]. The outcome in assay [5], in assay [6], in assay [7] and in assay [8] was inactive.

With `O=c1cc(NCCCN(Cc2ccccc2)Cc2ccccc2)[nH]c2ccccc12`, the values for the growth inhibition in assay [1] and in assay [4] were 93% (active) and 100% (active), respectively. Also, the inhibition in assay [2] was 7%; in assay [3], -3%. Also, the result in assay [5], in assay [6], in assay [7] and in assay [8] was inactive.

`CN1CCN(c2ccc(Cl)cc2NC(=O)C2COc3ccccc3O2)CC1` (configuration not stated): the growth inhibition is 44% in assay [1] and 99% (active) in assay [4]. In addition, the inhibition in assay [2] and in assay [3] was 2% each time. In addition, the outcome in assay [5], in assay [6], in assay [7] and in assay [8] was inactive.

For the compound `CCN(CCNC(=O)Nc1cc(C(F)(F)F)cc(C(F)(F)F)c1)c1cccc(C)c1`, the growth inhibition is 100% (active) in assay [1] and 98% (active) in assay [4]. Moreover, the results for the inhibition in assay [2] and in assay [3] were -3% and 4%, respectively. The outcome in assay [5], in assay [6], in assay [7] and in assay [8] was inactive.

Turning to `CCCc1ccc(NC(=O)c2ccc(CN3CCCN(Cc4ccc(OC)cc4)CC3)cc2)cc1`, the results for the growth inhibition in assay [1] and in assay [4] were -4% and 81% (active), respectively. Moreover, the inhibition in assay [2] was 47%; in assay [3], 0%. In addition, the result in assay [5], in assay [6], in assay [7] and in assay [8] was inactive.

Take `CC(C)COc1ccc(Cl)cc1Cc1nc(-c2nc3ccc(CN4CCCCC4)cc3[nH]2)co1`: the growth inhibition was 70% (active) in assay [1] and 101% (active) in assay [4]. For the same compound, the inhibition in assay [2] is 49%; in assay [3] it was -4%. The result in assay [5], in assay [6], in assay [7] and in assay [8] was inactive.

As for `O=C(Nc1ccc(OC2CCN(Cc3ccc(F)cc3)C2)c(Cl)c1)c1ccco1` (configuration not stated), the growth inhibition in assay [1] is 97% (active); in assay [4], 96% (active). In addition, the inhibition was 9% in assay [2] and -2% in assay [3]. Besides, the outcome in assay [5], in assay [6], in assay [7] and in assay [8] was inactive.

As for `Cc1cc(N[C@@H](Cc2ccccc2)C(=O)Nc2ccccc2)nc(NCCc2cccnc2)n1`, the values for the growth inhibition in assay [1] and in assay [4] were 57% (active) and 95% (active), respectively. The figures for the inhibition in assay [2] and in assay [3] were 32% and -3%, respectively. The result in assay [5], in assay [6], in assay [7] and in assay [8] was inactive.

With `Cc1nc(C)c(CC(=O)Nc2ccc(-c3cccc(-c4nc5ccc(C(F)(F)F)cc5[nH]4)c3)cc2)s1`, the growth inhibition was 4% in assay [1] and 86% (active) in assay [4]. In addition, the inhibition in assay [2] was 67% (active); in assay [3] it was 1%. Also, the result in assay [5], in assay [6], in assay [7] and in assay [8] was inactive.

Turning to `COc1ccc(-c2csc(C(=O)NC3CCC(N4CCC(c5ccccc5C)CC4)CC3)c2)cc1` (configuration not stated), the growth inhibition in assay [1] is 99% (active); in assay [4] it was 101% (active). Moreover, the inhibition is 64% (active) in assay [2] and -1% in assay [3]. The result in assay [5], in assay [6], in assay [7] and in assay [8] was inactive.

In the case of `CC(C)C(=O)NC(Nc1ccc([N+](=O)[O-])cc1)C(Cl)(Cl)Cl` (configuration not stated), the growth inhibition in assay [1] was 84% (active); in assay [4], 97% (active). Besides, the inhibition in assay [2] is 7%; in assay [3] it was -6%. In addition, the result in assay [5], in assay [6], in assay [7] and in assay [8] was inactive.

Regarding `Cc1ccc(O)cc1Nc1ccnc2ccc(-c3cccc(CN(C)C)c3)cc12`, the growth inhibition was 99% (active) in assay [1] and 101% (active) in assay [4]. For the same compound, the inhibition is -3% in assay [2] and 1% in assay [3]. The result in assay [5], in assay [6], in assay [7] and in assay [8] was inactive.
